PINK1 modulator: changes PINK1 expression; PINK1 immunofluorescence, high-content cytometry, 24 h; Potency, µM (doses to about 76.6 µM), for inactives: at the highest dose activation (PINK1 increase), actives largely listed as activators; 410,000 compounds, 0.2% hits; AID 624263; active = well fitted activation curve with a large enough effect; inconclusive = small, poorly fitted or top-dose-only effect; cell line not stated here; also: potency is read from the fitted curve at half-maximal effect; % of control where 0% means no effect; nearly all actives have a fitted effect of over 65% in size
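PINK1 protein, normally rapidly degraded, was detected by immunofluorescence after 24 hour compound treatment of a stable cell line. Titration data (5 concentrations) came from laser-scanning cytometry, with CCCP-treated wells as controls.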
Vif-APOBEC3F blk: inhibitors of Vif-A3F interaction. HeLa A3F-eYFP + Vif (tagged APOBEC3F with the HIV-1 protein that degrades it), YFP fluorescence increase. Potency, µM (titrated, usually from 46.1 µM), without a hit: top-dose activity, negative = active. 390,000 compounds, 0.2% hits. AID 602313; also: potency is read from the fitted curve at half-maximal effect; % of control where 0% means no effect; nearly all actives have a fitted effect of over 65% in size
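HeLa cells stably expressing A3F-eYFP plus Vif, plated and incubated overnight at 37 deg C, then exposed to compounds overnight at 37 deg C. Blocked degradation read as raised yellow fluorescence (Ex 488/Em 500-530).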
Vif-A3G inh: inhibitors of Vif-APOBEC3G interaction. AID 602310. Potency, µM (titrated, usually from 46.1 µM), for inactives: top-dose activity, negative = active, usual class: inhibitors. 410,000 compounds, 0.076% hits. HeLa A3G-eYFP + Vif (tagged APOBEC3G with the HIV-1 protein that degrades it), YFP fluorescence, overnight; also: potency is read from the fitted curve at half-maximal effect; % is scaled to controls: 0 for no effect and ±100 for the full control effect; nearly all actives have a fitted effect of over 60% in size
Target sequence (Q9HC16 whole entry, looked up): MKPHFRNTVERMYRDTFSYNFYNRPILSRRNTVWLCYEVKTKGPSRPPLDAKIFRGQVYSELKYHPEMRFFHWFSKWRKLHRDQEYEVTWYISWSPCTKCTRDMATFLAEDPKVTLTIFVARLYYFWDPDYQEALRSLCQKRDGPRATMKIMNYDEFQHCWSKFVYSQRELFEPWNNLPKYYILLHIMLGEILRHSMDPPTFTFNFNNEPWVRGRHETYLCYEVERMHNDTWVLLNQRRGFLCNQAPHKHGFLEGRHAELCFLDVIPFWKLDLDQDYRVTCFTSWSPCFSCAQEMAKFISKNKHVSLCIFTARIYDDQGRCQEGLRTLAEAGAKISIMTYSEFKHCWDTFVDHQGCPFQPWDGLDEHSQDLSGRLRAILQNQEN
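Read-out is eYFP fluorescence (Ex 488/Em 500-530) from Vif-expressing HeLa A3G-eYFP cells; more signal means A3G escaped Vif-mediated degradation. Cells plated overnight, compound pinned in, incubated overnight at 37 deg C.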
Epigenetic reg: derepresses silenced GFP reporter in murine cells. murine LDR cells, GFP reporter derepression, 30 h. Potency, µM (doses to about 53.9 µM), for inactives: top-dose GFP activation, usual class: activators. 280,000 compounds, 0.2% hits; also: potency is read from the fitted curve at half-maximal effect; % of control where 0% means no effect; nearly all actives have a fitted effect of over 60% in size
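Derepression of a silenced CMV-GFP reporter in murine LDR cells is scored by enumerating GFP-positive cells with a laser-scanning microplate cytometer after 30 hours of treatment at 37 C.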
C127i cell count: counter-screen for epigenetic modulators: effect in parental c127i cells; shares compounds with Epigenetic reg; mouse c127i parental cells, fluorescent cell count, 30 h; Potency, µM, for inactives: at the highest dose fluorescent cell count, most hits filed as activators; 60 compounds, 20% hits; AID 493065
HCC4017 tox: reduces HCC4017 lung cancer cell viability among epigenetic modulators | shares compounds with Epigenetic reg | HCC4017 NSCLC viability, CellTiter-Glo ATP luminescence, 72 h | Potency, µM (series often up to 46.1 µM), for inactives: top-dose activity change, negative = cytotoxicity, most hits filed as cytotoxic | 45 compounds, 30% hits
H358 viab: reduces H358 lung cancer cell viability among epigenetic modulators | shares compounds with Epigenetic reg | 45 compounds, 30% hits | Potency, µM (doses to about 46.1 µM), for inactives: at the highest dose activity change, negative = viability loss, usual class: cytotoxic | H358 NSCLC viability, ATP luminescence, 72 h
* = called active by the depositor; [ ] = another dose, or the depositor's remark. Only some compounds are listed: those with a hit (about 0.52% of all), similar ones and a draw of the others. Unless noted, calls follow the shape of the dose curve; as a rule, active = well fitted curve in the direction sought with a large enough effect; inconclusive = small, poorly fitted or top-dose-only effect, or another doubt; inactive = no such curve, though single readings can be large; an effect the other way counts as inactive or inconclusive.

Screening CC(C)(C)C1CCc2c(sc3nc(-c4cc5ccccc5oc4=O)[nH]c(=O)c23)C1 (stereo not given) returned PINK1 modulator 4%, Vif-APOBEC3F blk 3%, Vif-A3G inh 4% and Epigenetic reg 3%.
`CCC(=O)N1CCN(c2ccc(NC(=O)c3ccc([N+](=O)[O-])o3)cc2Cl)CC1` gave PINK1 modulator -1%, Vif-APOBEC3F blk -11%, Vif-A3G inh -10%, Epigenetic reg inconclusive, C127i cell count 4%, HCC4017 tox 2.8µM* and H358 viab 1.4µM*.
COc1ccc(C(=O)Nc2sc3c(c2C#N)CCN(C(C)=O)C3)cc1 was read as PINK1 modulator 10%, Vif-APOBEC3F blk -14%, Vif-A3G inh 10µM* and Epigenetic reg 0%.
Screening COc1ccc2oc(=O)c(-c3nnc(NCc4ccco4)s3)cc2c1 returned PINK1 modulator 2%, Vif-APOBEC3F blk inconclusive, Vif-A3G inh -31% and Epigenetic reg 17%.
CCn1c(C)cs/c1=N\S(=O)(=O)c1ccccc1 was read as PINK1 modulator 1%, Vif-APOBEC3F blk -5% and Vif-A3G inh 1%.
For CCC1CN(CCNC(=O)c2ccccc2-n2cccn2)Cc2cc(OC)ccc2O1 (stereo not given) the results were PINK1 modulator 0%.
`CCOc1ccc2cc(-c3nnc(Nc4ccccc4F)s3)c(=O)oc2c1` gave PINK1 modulator 0%, Vif-APOBEC3F blk inconclusive, Vif-A3G inh 6% and Epigenetic reg 3.5µM*.
Screening CC(=O)Nc1ccc(S(=O)(=O)Nc2nc3ccccc3nc2Sc2nncn2C)cc1 returned PINK1 modulator 5%[38.3 µM], Vif-APOBEC3F blk 10µM*, Vif-A3G inh -16% and Epigenetic reg 3%.
Screening O=C(Cn1c(=O)n(Cc2ccc(F)cc2)c(=O)c2sc3ccccc3c21)Nc1ccc(F)cc1F returned PINK1 modulator 2%, Vif-APOBEC3F blk -6%, Vif-A3G inh 0%, Epigenetic reg inconclusive and C127i cell count 1%.
CCOC(=O)C1CCN(Cc2ccccc2C(F)(F)F)CC1 was read as PINK1 modulator 9%[38.3 µM], Vif-APOBEC3F blk -18%, Vif-A3G inh -1% and Epigenetic reg 1%.
CCOc1ccc(NC(=O)c2nc(S(=O)(=O)Cc3ccccc3F)ncc2Cl)cc1 was read as PINK1 modulator -2%, Vif-APOBEC3F blk -2%, Vif-A3G inh -1%, Epigenetic reg inconclusive, C127i cell count 0%, HCC4017 tox 7.1µM* and H358 viab 7.9µM*.
For CN1CC=C2C(C#N)=C(N)C(C#N)(C#N)C(Cc3ccccc3)C2C1 (stereo not given) the results were PINK1 modulator 18µM*, Vif-APOBEC3F blk -8%, Vif-A3G inh 1% and Epigenetic reg -1%.
`CC(C)N1CC=C2C(C#N)=C(N)C(C#N)(C#N)C(c3ccccc3)C2C1` (stereo not given) gave PINK1 modulator 7.9µM*, Vif-APOBEC3F blk inconclusive, Vif-A3G inh -4% and Epigenetic reg 1%.
Screening N#CC1=C(N)n2c(s/c(=C\c3cccs3)c2=O)=C(C#N)C1c1cccs1 (stereo not given) returned PINK1 modulator inconclusive, Vif-APOBEC3F blk inconclusive, Vif-A3G inh inconclusive, Epigenetic reg 10µM* and C127i cell count 14µM*.
`COc1cc(=O)n2c(c1C(=O)N(C)Cc1nonc1C)CCN(Cc1c(F)cccc1F)CC2` gave PINK1 modulator 1%.
`C/C(=N\OC(=O)c1c(-c2c(F)cccc2Cl)noc1C)c1nccs1` gave PINK1 modulator 5%, Vif-APOBEC3F blk -9%, Vif-A3G inh 1% and Epigenetic reg -4%.
For O=C(O)c1ccc2oc(=O)c(S(=O)(=O)c3ccc(F)cc3)cc2c1 the results were PINK1 modulator -1%, Vif-APOBEC3F blk 7% and Vif-A3G inh -2%.
Screening Cc1ccc(-n2cc(C(=O)c3cc(Cl)ccc3O)cc(C#N)c2=O)cc1 returned PINK1 modulator 18µM*, Vif-APOBEC3F blk -24%, Vif-A3G inh -22% and Epigenetic reg -1%.
`O=C(Nc1ccccc1)c1ccccc1NS(=O)(=O)c1ccc(Cl)s1` gave PINK1 modulator inconclusive, Vif-APOBEC3F blk 4%, Vif-A3G inh -18% and Epigenetic reg -1%.
For O=C(N/N=C/c1ccccn1)c1cc(-c2ccc(Cl)cc2)nc2ccccc12 the results were PINK1 modulator 6%, Vif-APOBEC3F blk inconclusive, Vif-A3G inh inconclusive, Epigenetic reg 5µM*, C127i cell count 3%, HCC4017 tox inconclusive and H358 viab inconclusive.
`C(=C\c1ccco1)/C1=NN(c2ccccc2)C(c2ccco2)C1` (stereo not given) gave PINK1 modulator inconclusive, Vif-APOBEC3F blk 25µM*, Vif-A3G inh inconclusive and Epigenetic reg inconclusive.
For c1ccc(CCNc2ncnc3c2nnn3Cc2ccccc2)cc1 the results were PINK1 modulator 11µM*, Vif-APOBEC3F blk -5%, Vif-A3G inh -2% and Epigenetic reg -1%.
Screening CCCSc1nnc(NC(=O)Nc2ccc(F)cc2)s1 returned PINK1 modulator 14µM*, Vif-APOBEC3F blk -7%, Vif-A3G inh 1% and Epigenetic reg 4%.
CCc1noc(C)c1C(=O)N1CCOc2ccc(CN3CCCC(C(=O)c4cccnc4)C3)cc2C1 (stereo not given) was read as PINK1 modulator -1%.
Screening CC(=O)c1ccccc1C(=O)NCC1Cc2cccc(-c3cccnc3)c2O1 (stereo not given) returned PINK1 modulator 1%.
Screening NC(=O)c1cc2ccccc2o/c1=N/NC(=O)c1cccs1 returned PINK1 modulator 3%, Vif-APOBEC3F blk 4%, Vif-A3G inh 4% and Epigenetic reg 10%.
CC(C)(CNC(=O)c1cnn(-c2ncc3c(n2)-c2ccccc2CCC3)c1C1CC1)N1CCOCC1 was read as PINK1 modulator 0%.
COC(=O)C1CCCCN1Cc1ccc2c(c1)CN(C(=O)c1csc(-c3cccs3)n1)CCO2 (stereo not given) was read as PINK1 modulator -1%.
Screening C/C(=N\Nc1ccc(Cl)c(C(=O)O)c1)c1ccccn1 returned PINK1 modulator 1%, Vif-APOBEC3F blk -1%, Vif-A3G inh -1% and Epigenetic reg -1%.

Bioassay records (PubChem BioAssay)
